Assay outcomes: PubChem, Buhrlage Lab, Dana-Farber Cancer Institute and Novartis Institutes for BioMedical Research (Cambridge, Mass)
UCHL1 inh = inhibitors of human UCHL1 deubiquitinase. purified UCHL1, Ub-rhodamine cleavage fluorescence. inhibition, % at 20 µM. hit rate 0.2% among 47,000
USP8 block = human USP8 deubiquitinase inhibition | purified USP8, Ub-rhodamine cleavage fluorescence, 30 min | AID 1645853 | inhibition, % at 20 µM | hit rate 4.2% among 47,000 | P40818
USP10 block = blocks human USP10 ubiquitin-rhodamine cleavage; inhibition, % at 20 µM; hit rate 1.1% among 47,000; Q14694; purified USP10, Ub-rhodamine fluorescence, 60 min
Target sequence (Q14694 whole entry, looked up): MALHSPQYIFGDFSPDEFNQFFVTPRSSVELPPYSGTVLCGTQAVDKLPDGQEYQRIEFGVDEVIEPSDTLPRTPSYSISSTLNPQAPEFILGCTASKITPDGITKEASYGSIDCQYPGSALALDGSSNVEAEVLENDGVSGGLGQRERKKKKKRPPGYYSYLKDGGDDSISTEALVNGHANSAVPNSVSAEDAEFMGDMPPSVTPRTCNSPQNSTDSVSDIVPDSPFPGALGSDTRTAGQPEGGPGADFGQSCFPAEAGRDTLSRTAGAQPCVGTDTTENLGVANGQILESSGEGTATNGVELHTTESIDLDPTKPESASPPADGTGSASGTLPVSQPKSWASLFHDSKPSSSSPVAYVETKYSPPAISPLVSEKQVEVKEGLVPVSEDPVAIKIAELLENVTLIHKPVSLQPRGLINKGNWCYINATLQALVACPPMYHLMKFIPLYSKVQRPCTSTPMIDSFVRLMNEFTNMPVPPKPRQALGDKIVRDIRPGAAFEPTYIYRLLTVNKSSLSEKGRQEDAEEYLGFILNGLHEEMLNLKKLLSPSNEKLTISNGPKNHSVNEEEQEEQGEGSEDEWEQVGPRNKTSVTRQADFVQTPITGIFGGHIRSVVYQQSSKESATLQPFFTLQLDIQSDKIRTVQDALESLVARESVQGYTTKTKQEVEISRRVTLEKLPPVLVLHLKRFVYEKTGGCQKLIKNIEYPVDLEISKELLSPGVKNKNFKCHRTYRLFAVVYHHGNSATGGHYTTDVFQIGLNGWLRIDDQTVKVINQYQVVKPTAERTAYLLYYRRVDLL
USP7 block = blocks human USP7 ubiquitin-rhodamine cleavage. Q93009. purified USP7, Ub-rhodamine cleavage fluorescence. inhibition, % at 20 µM. hit rate 0.3% among 47,000. AID 1645854
An asterisk follows results filed as active; / = no result given. Hits are enriched below; roughly 5% of the tested compounds scored in any of these assays. No stated cut-off is given here; in the data, active means inhibition above about 30%; inactive means the rest.

SMILES | UCHL1 inh | USP8 block | USP10 block | USP7 block
O=C(CNc1nc(Nc2ccccc2)nc(Nc2ccccc2)n1)Nc1ccccc1F | 9.3 | 6.7 | 10.0 | 7.7
Cc1ccc(N=Cc2sc(O)c3ccccc23)c(C)c1 | -166.0 | -292.1 | -10.5 | -143.6
Cn1c(COc2ccccc2)nnc1SCc1cc(=O)c2cc(Cl)ccc2[nH]1 | -2.0 | 33.4* | 9.6 | -3.8
Cc1ccc(NC(=O)Nc2ccc(C)n(CC(=O)Nc3cc(C)ccc3C)c2=O)cc1 | 0.0 | 70.1* | 39.1* | 17.2
Cc1ccc(NC(=O)COc2ccccc2/C=C2/NC(=O)N(Cc3ccc(F)cc3)C2=O)cc1 | 0.8 | 24.2 | 36.1* | 12.6
Cn1c(=O)c2c(-c3ccccc3)n(-c3ccc4c(c3)OCCO4)cc2n(C)c1=O | -4.6 | 74.4* | -0.5 | -12.3
O=c1c(O)c(-c2ccc(O)c(O)c2)oc2cc(O)cc(O)c12 | 34.2* | 17.9 | 16.6 | -7.9
Cc1noc(C2(NC(=O)Cc3ccc(F)cc3)CCCCC2)n1 | -1.2 | 0.0 | 3.6 | -19.8
O=C(C1CCN(S(=O)(=O)c2cc(F)ccc2F)CC1)N1CCc2sccc2C1 | -0.5 | 73.8* | -3.8 | -2.9
CCSc1nc(-c2ccc(F)cc2)nc2c1Cc1cc(C)ccc1O2 | -1.1 | 15.5 | -2.7 | 1.9
Cc1ccc(NC(=O)Cn2c(=O)n(-c3ccc(CC(=O)NCc4ccco4)cc3)c(=O)c3sccc32)c(C)c1 | 3.6 | 14.8 | 43.9* | 19.6
CC1=C(C)C(N(c2ccccc2)c2ccccc2)N(CCC(C)C)C1=O (stereo unspecified) | 10.2 | 95.1* | 9.3 | -8.4
Cc1cc(Cl)ccc1NC(=O)COC(=O)c1n[nH]c2ccccc12 | -4.5 | 31.0* | -6.6 | -12.0
CC1(C)CC(N2CC(=O)N3[C@H](Cc4c([nH]c5ccccc45)C3(C)C)C2=O)CC(C)(C)N1 | 3.1 | 4.9 | -1.2 | 3.6
O=C(c1ccnnc1)N1CC[C@@H]2CN(Cc3cccc(Cl)c3)S(=O)(=O)[C@@H]2CC1 | -0.1 | 5.2 | -2.1 | 1.3
COCCn1ccc2ccn(Cc3nc(-c4cccnc4)no3)c(=O)c21 | 4.7 | 55.6* | -4.3 | 8.8
Cc1cccc(NC(=O)Cn2cnc(-c3noc(-c4ccccc4)n3)c2)c1C | 6.9 | 72.6* | 25.7 | 24.1
O=c1[nH]c(Cc2ccc([N+](=O)[O-])cc2)nc2scc(-c3ccccc3)c12 | -2.5 | -13.4 | 9.1 | 0.0
Cn1c(SCC(=O)c2ccc(F)cc2)nnc1-c1cc2ccccc2o1 | -0.8 | 41.0* | 6.4 | 1.9
O=C(Cn1cc(C(=O)c2ccc(F)cc2)c(=O)c2ccccc21)Nc1ccc2c(c1)OCO2 | 3.9 | 70.6* | 46.6* | 18.5
O=C(c1c(F)cccc1F)N1CCCC(c2[nH]nc3nccnc23)C1 (stereo unspecified) | -1.1 | 30.5* | 0.2 | -0.3
Cc1sc2ncnc(OCC(=O)c3ccc(NC(=O)CC(C)C)cc3)c2c1C | 3.6 | 30.3* | 4.1 | -6.5
CCCc1nnc(NC(=O)c2cc(-c3ccccc3O)n[nH]2)s1 | 3.9 | 1.2 | 54.4* | 16.3
COc1ccc(Sc2nc3ccccc3n3cnnc23)cc1 | 12.2 | 79.0* | 7.0 | 23.4
N=C1/C(=C/c2cn(Cc3ccc(F)cc3)c3ccccc23)C(=O)N=C2SC(Cc3ccccc3)=NN12 | -5.0 | 74.2* | 34.0* | 10.7
SMILES | UCHL1 inh | USP8 block | USP10 block | USP7 block
O=C1CC(C(=O)Nc2ccccc2Cl)n2nc(-c3ccccc3)cc2N1 (stereo unspecified) | -0.4 | 30.8* | 3.8 | 7.7
COc1ccc(S(=O)(=O)N(CC(=O)N2CCCCCC2)c2ccccc2)cc1OC | -0.1 | 1.9 | -0.5 | -1.4
COc1ccc(NC(=O)C2[C@@H]3C(=O)N(c4ccc5c(c4)OCO5)C(=O)[C@@H]3[C@H]3c4ccccc4C=CN23)cc1 (stereo partly specified) | -157.2 | 55.4* | -4.7 | -86.1
Cn1ccc2cc(CCC(=O)NCc3cc(F)ccc3F)ccc21 | -28.6 | -38.5 | -7.3 | -33.6
CCOc1ccccc1C1CC(=O)Nc2ccc3ccccc3c21 (stereo unspecified) | 89.0* | 12.3 | 15.1 | 8.0
Cc1cccc(-c2nnn3c2nc(NCC2CCCO2)c2ccccc23)c1 (stereo unspecified) | 1.6 | 67.1* | 25.9 | 9.9
Cc1cccc(NC(=O)COc2coc(CN3CCc4ccccc4C3)cc2=O)c1 | -1.5 | 34.5* | -4.2 | -0.2
CC(C)(C)C(=O)C1C2C(=O)N(c3ccc4c(c3)OCO4)C(=O)C2C2c3ccccc3C=CN12 (stereo unspecified) | 11.1 | 53.3* | 20.8 | -27.4
COc1cccc(C(=O)Nc2nc(-c3nnn(-c4ccc(C)c(F)c4)c3C)ns2)c1 | 7.2 | 55.7* | 47.5* | 15.8
CCc1ccccc1NC(=O)NC1CCN(c2nc3cccnc3n(CC)c2=O)CC1 | -6.5 | -9.0 | -6.8 | -2.3
CCCCNC(=O)c1nc(CS(=O)(=O)c2ccccc2)no1 | -5.7 | -19.0 | -4.7 | -0.6
Cc1ccccc1NC(=O)CNc1ccc(C#N)cc1 | 0.2 | 8.9 | -4.7 | -3.5
CCc1ccc(NC(=O)C(C)OC(=O)/C=C/c2ccc(S(=O)(=O)Nc3cccc(S(N)(=O)=O)c3)cc2)cc1 (stereo unspecified) | 4.3 | 17.9 | 32.6* | 9.3
Cn1ccc2ccn(Cc3nc(-c4ccccn4)no3)c(=O)c21 | 1.2 | 15.3 | -3.8 | 1.5
CN(C)S(=O)(=O)N1C2CCC(C2)[C@H]1COc1ccc(F)cc1 (stereo partly specified) | -0.5 | 1.4 | 1.2 | -7.3
Cc1noc(NS(=O)(=O)c2ccc(NC(=O)COc3ccc(N(C)C(=O)c4ccc(Cl)cc4)cc3)cc2)c1C | -3.5 | 5.3 | 16.5 | -1.9
CCOc1cccc(-c2noc(-c3nn(-c4ccccc4)ccc3=O)n2)c1 | 7.5 | 92.9* | 23.6 | 21.0
COc1ccc(Cn2c(C(=O)O)c(CNCc3cccs3)c3ccccc32)cc1 | -3.5 | 8.4 | -3.5 | -16.8
CC(=O)c1ccc(NC(=O)CCn2c(=O)c3cccn3c3ccccc32)cc1 | -2.0 | 28.6 | 21.5 | 6.3
Cn1ccc(CN2CCc3ccccc32)cc1=O | -11.5 | 51.4* | -1.0 | -14.0
O=C(Nc1ccccc1C(=O)N1CCCC1)c1ccc(CN2CCc3ccccc3C2)cc1 | 0.0 | 40.4* | -2.5 | 1.0
CCn1cc(C)c(C(=O)O)c1CC(=O)N1CCC(N2CCCCC2)CC1 | -6.8 | -8.4 | -3.8 | -2.2
Cc1nn(-c2ccc(Cl)cc2)c2[nH]c(=O)c(CNc3ccc(C(C)(C)C)cc3)cc12 | 3.1 | 2.7 | 3.0 | 4.6
COC(=O)c1ccc(COC(=O)c2cc(C)nc3ccccc23)cc1 | 0.8 | -0.6 | -0.6 | 6.1
Cc1nnc(NC(=O)C2CCN(S(=O)(=O)c3ccc4ccccc4c3)CC2)o1 | -0.1 | -267.6 | 5.2 | -4.5
Cc1ccc2c(CNCCC3=CCCCC3)c(C(=O)O)n(C)c2c1 | -0.2 | -7.7 | 71.7* | 1.0
CCCn1c(NC(=O)c2cccnc2)nc2ccccc21 | -1.4 | 3.0 | 0.2 | -16.1
O=C(NC1CCCCCC1)c1cnn2c3c(cnc12)CCCCCC3 | 4.2 | 0.4 | 4.7 | 1.9
Cc1ccc(-c2ncc(NC(=O)C3CCC3)cn2)cc1 | 0.0 | 33.3* | 6.3 | -12.0
